Assay results as given in PubChem BioAssay (NCATS).
Results filed as inconclusive are left out. Where a call stands in place of a potency, no number is given. The source made the active and inactive calls. Calls come from the whole dose curve; as a rule, active = well fitted curve in the direction sought with a large enough effect; inconclusive = small, poorly fitted or top-dose-only effect, or another doubt; inactive = no such curve, though single readings can be large; an effect the other way counts as inactive or inconclusive.

How the values were obtained:
[1] = qHTS of pediatric cancer cell lines to identify multiple opportunities for drug repurposing: Primary screen for Rh41 cells (AID 1347108); note: nearly all actives have a fitted effect of over 70% in size; note: potency is the fitted concentration of half-maximal effect
In short: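 Quantitative HTS format: each compound titrated (MIPE 11 points from 0.78 nM, NPC 8 points from 0.59 nM) onto cells plated 5 hours earlier. After 48 h at 37 degrees C, CellTiter-Glo luminescence was recorded.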

[2] = qHTS of pediatric cancer cell lines to identify multiple opportunities for drug repurposing: Confirmatory screen for NB1643 cells (AID 1347109); note: nearly all actives have a fitted effect of over 45% in size; note: potency is the fitted concentration of half-maximal effect
In short: (§1)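 Cells (500-1,000/well) in growth media were settled 5 h at 37 degrees C, then given compounds for 48 h. Viability was read as CellTiter-Glo luminescence. Primary runs used MIPE at 11 points (0.78 nM-46 µM) and NPC at 8 points (0.59 nM-46 µM); follow-ups used 11 points.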

[3] = qHTS of pediatric cancer cell lines to identify multiple opportunities for drug repurposing: Confirmatory screen for A673 cells (AID 1347110);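 note: cells exposed to compound for 48 h before the viability read; nearly all actives have a fitted effect of over 65% in size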; note: potency is the fitted concentration of half-maximal effect
In short: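 A673 cells seeded at 500-1,000 cells/well, rested 5 h, then dosed; primary MIPE 11-point (0.78 nM to 46 µM), NPC (0.59 nM to 46 µM); confirmatory 11-point. CellTiter-Glo luminescence after 48 h.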

[4] = qHTS of pediatric cancer cell lines to identify multiple opportunities for drug repurposing: Confirmatory screen for SK-N-MC cells (AID 1347111);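 note: potency is the fitted concentration of half-maximal effect; cells exposed to compound for 48 h before the readout; nearly all actives have a fitted effect of over 70% in size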
In short: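 Metabolically active cells were quantified by ATP-dependent luminescence (CellTiter-Glo, 15 min at room temperature) following 48 h treatment. Cells had been plated at 500-1,000 per well and settled for 5 h beforehand.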

[5] = qHTS of pediatric cancer cell lines to identify multiple opportunities for drug repurposing: Confirmatory screen for BT-12 cells (AID 1347112); note: nearly all actives have a fitted effect of over 55% in size; note: potency is the fitted concentration of half-maximal effect
In short: as §1

[6] = qHTS of pediatric cancer cell lines to identify multiple opportunities for drug repurposing: Confirmatory screen for LAN-5 cells (AID 1347113); note: nearly all actives have a fitted effect of over 65% in size; note: potency is the fitted concentration of half-maximal effect
In short: as §1

[7] = qHTS of pediatric cancer cell lines to identify multiple opportunities for drug repurposing: Confirmatory screen for NB-EBc1 cells (AID 1347115);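 note: cells exposed to compound for 48 h before the viability read; nearly all actives have a fitted effect of over 45% in size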; note: potency is the fitted concentration of half-maximal effect
In short: as §1

[8] = qHTS of pediatric cancer cell lines to identify multiple opportunities for drug repurposing: Confirmatory screen for BT-37 cells (AID 1347117); note: nearly all actives have a fitted effect of over 55% in size; note: potency is the fitted concentration of half-maximal effect
In short: as §1

[9] = qHTS of pediatric cancer cell lines to identify multiple opportunities for drug repurposing: Confirmatory screen for DAOY cells (AID 1347114); note: nearly all actives have a fitted effect of over 65% in size
In short: (§2)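 Viability measured as metabolically active cells via CellTiter-Glo luminescence following 48 hours of compound exposure, 11-point dilutions in confirmatory testing. 500-1,000 cells/well plated 5 hours before dosing; controls were DMSO and 2.3 µM bortezomib.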

[10] = qHTS of pediatric cancer cell lines to identify multiple opportunities for drug repurposing: Confirmatory screen for SJ-GBM2 cells (AID 1347116); note: nearly all actives have a fitted effect of over 60% in size; note: potency is the fitted concentration of half-maximal effect
In short: as §2

C[C@]12CCC3=C4CCC(=O)C=C4CC[C@@H]3[C@H]1CC[C@@]2(O)CC#N
Potency [1]: inactive

Cc1ccc2c(=O)c3cccc(CC(=O)O)c3oc2c1C
Potency [1]: 23.5 µM (active)

Cc1cc(-c2ncc(CC(=O)Nc3ccc(-c4cnccn4)cn3)cc2C)ccn1
Potency [1]: inactive

Cc1cc2nc3c(=O)[nH]c(=O)nc-3n(CC(O)C(O)C(O)CO)c2cc1C (stereo unspecified)
Potency [1]: inactive

Cc1nc(C(=O)NCC(=O)O)c(O)c2ccc(Oc3ccccc3)cc12
Potency [1]: inactive

CN1CCN2c3ncccc3Cc3ccccc3C2C1 (stereo unspecified)
Potency [1]: inactive

COc1cc(N2CCN(C)CC2)ccc1Nc1nc(N)c(C(=O)c2c(Cl)cccc2Cl)s1
Potency [1]: inactive

CNC1[C@H](O)C(O[C@@H]2C(O)C(O[C@H]3O[C@H]([C@@H](C)NC)CC[C@H]3N)[C@@H](N)C[C@H]2N)OC[C@]1(C)O (stereo partly specified)
Potency [1]: inactive

CN(C)CC[C@H](CSc1ccccc1)Nc1ccc(S(=O)(=O)NC(=O)c2ccc(N3CCN(Cc4ccccc4-c4ccc(Cl)cc4)CC3)cc2)cc1[N+](=O)[O-]
Potency [1]: 11.8 µM (active) | Potency [2]: 0.414 µM (active) | Potency [3]: 14.7 µM (active) | Potency [4]: 3.69 µM (active) | Potency [5]: inactive | Potency [6]: 0.414 µM (active) | Potency [7]: 8.27 µM (active)

Nc1ncnc2c1c(-c1cccc(OCc3ccccc3)c1)cn2C1CC(CN2CCC2)C1 (stereo unspecified)
Potency [1]: 2.96 µM (active)

Nc1ncnc2c1ncn2[C@@H]1O[C@H](CO)[C@@H](O)[C@@H]1O
Potency [1]: 2.35 µM (active) | Potency [2]: 14.7 µM (active) | Potency [3]: inactive | Potency [4]: 8.27 µM (active) | Potency [6]: 13.1 µM (active) | Potency [8]: 14.7 µM (active)

CCNC(=O)[C@H]1O[C@@H](n2cnc3c(N)nc(NCCc4ccc(CCC(=O)O)cc4)nc32)[C@H](O)[C@H]1O
Potency [1]: inactive

NC(=O)c1ncn([C@@H]2O[C@H](CO)[C@@H](O)[C@@H]2O)n1
Potency [1]: inactive

COc1nc(C)cnc1NS(=O)(=O)c1cccnc1-c1ccc(-c2nnco2)cc1
Potency [1]: inactive

OC1CCC(Nc2ncc3nc(Nc4c(F)cc(F)cc4F)n([C@@H]4CCOC4)c3n2)CC1 (stereo partly specified)
Potency [1]: inactive

C[C@@H]1C[C@H]2[C@@H]3CCC4=CC(=O)C=C[C@]4(C)[C@@]3(F)[C@@H](O)C[C@]2(C)[C@@]1(O)C(=O)CO
Potency [1]: inactive | Potency [2]: inactive | Potency [3]: inactive | Potency [5]: inactive | Potency [6]: inactive | Potency [9]: inactive | Potency [7]: inactive | Potency [8]: inactive

COc1cc(F)c(C(C)C)cc1-c1ccc(C(F)(F)F)cc1CN1C(=O)O[C@H](c2cc(C(F)(F)F)cc(C(F)(F)F)c2)[C@@H]1C
Potency [1]: inactive

CS(=O)(=O)c1ccc(C2=C(c3ccccc3)C(=O)OC2)cc1
Potency [1]: inactive

O=C(O)c1ccc(O)c2ncc(N3CCOCC3)cc12
Potency [1]: 18.7 µM (active)

CC1(C)CC(=O)c2c(C(F)(F)F)nn(-c3ccc(C(N)=O)c(NC4CCC(O)CC4)c3)c2C1 (stereo unspecified)
Potency [1]: 0.296 µM (active) | Potency [2]: 0.165 µM (active) | Potency [3]: 0.147 µM (active) | Potency [5]: inactive | Potency [6]: 0.185 µM (active) | Potency [7]: 0.261 µM (active) | Potency [8]: 0.104 µM (active)

O=C(CC12CC3CC(CC(C3)C1)C2)Nc1cccc2nc(NCCNCCO)ccc12
Potency [1]: inactive | Potency [2]: inactive | Potency [6]: inactive | Potency [7]: inactive

CC(C)(C)c1[nH]cnc1C=c1[nH]c(=O)c(=Cc2ccccc2)[nH]c1=O
Potency [2]: 0.0114 µM (active) | Potency [3]: 0.032 µM (active) | Potency [5]: 0.202 µM (active) | Potency [6]: 0.0114 µM (active) | Potency [7]: 0.018 µM (active) | outcome [10]: inactive [at 0.556 µM] | Potency [8]: 0.0143 µM (active)

NC(N)=Nc1nc(CSCCC(N)=NS(N)(=O)=O)cs1
Potency [2]: inactive | Potency [3]: inactive | Potency [5]: inactive | Potency [6]: inactive | Potency [7]: inactive | Potency [8]: inactive

CO[C@H]1/C=C\O[C@@]2(C)Oc3c(C)c(O)c4c(O)c(c5c(nc6cc(C)ccn65)c4c3C2=O)NC(=O)C(C)=CC=C[C@H](C)[C@H](O)[C@@H](C)[C@@H](O)[C@@H](C)[C@H](OC(C)=O)[C@H]1C
Potency [1]: inactive | Potency [2]: inactive | Potency [3]: inactive | Potency [5]: inactive | Potency [6]: inactive | Potency [7]: inactive | Potency [10]: inactive | Potency [8]: inactive

Cc1nn(Cc2ccccc2Cl)c(C)c1CN(C)CC(O)COc1ccc(Cl)cc1 (stereo unspecified)
Potency [1]: 18.7 µM (active) | Potency [7]: inactive | Potency [10]: inactive

CCOC(=O)[C@H](CCc1ccccc1)N[C@@H](C)C(=O)N1CCCC1C(=O)O (stereo partly specified)
Potency [1]: inactive | Potency [2]: 7.37 µM (active) | Potency [3]: 4.14 µM (active) | Potency [6]: 9.27 µM (active)

C[C@@]1(c2cc(-c3cncnc3)c(F)cc2F)CCSC(N)=N1
Potency [1]: inactive | Potency [2]: 20.8 µM (active) | Potency [3]: inactive | Potency [8]: 11.7 µM (active)

CN1CCN(c2ncc(-c3cc(Cl)cc(Cl)c3Cl)c(N)n2)CC1
Potency [1]: inactive | Potency [9]: inactive | Potency [7]: inactive | Potency [8]: 26.1 µM (active)

OCCn1cc(-c2ccc3c(c2)CCC3=NO)c(-c2ccncc2)n1
Potency [1]: inactive | Potency [2]: inactive | Potency [5]: inactive | Potency [9]: inactive | Potency [7]: inactive | Potency [8]: inactive

FC(F)(F)c1ccc(C=Cc2nc(COc3ccc(CCCCn4ccnn4)cc3)co2)cc1
Potency [1]: 0.469 µM (active) | Potency [7]: 0.369 µM (active) | Potency [10]: inactive

C=CC(=O)Nc1cccc(Sc2nc(Nc3ccc(N4CCN(C)CC4)cc3)ncc2Cl)c1
Potency [2]: 8.27 µM (active) | Potency [3]: 4.14 µM (active) | Potency [5]: 23.3 µM (active) | Potency [6]: 9.27 µM (active) | Potency [7]: 18.5 µM (active) | Potency [10]: 14.7 µM (active) | Potency [8]: 13.1 µM (active)

Cc1ccc(C(=O)N(CCCN)[C@@H](c2oc3cc(Cl)ccc3c(=O)c2Cc2ccccc2)C(C)C)cc1
Potency [2]: 6.57 µM (active) | Potency [3]: 0.0019 µM (active) | Potency [5]: 0.0104 µM (active) | Potency [6]: 14.7 µM (active) | Potency [7]: 8.27 µM (active) | Potency [8]: 0.0117 µM (active)
